Results as given in PubChem BioAssay (NCI).
About 83,000 compounds went through this panel and 20% of them were active in at least one assay; those are over-represented in the sample as a whole.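 Interpretation: 100, growth as untreated; towards 0, rising growth inhibition; 0, no net growth; 0 to -100, cell death. Compounds scoring below 10 were considered active.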 Values without a mark were called inactive. Calls of active or inactive are those of the source.

Key:
Assay in all cases: NCI-60 one-dose screen, 48 h (100 = growth as untreated, 0 = no growth, -100 = all killed)
Settings in all cases: 10 µM unless noted
NCI-H23 lung = tested on: NCI-H23 lung
NCI-H226 lung = tested on: NCI-H226 lung
NCI-H322M lung = tested on: NCI-H322M lung
HOP-62 NSCLC = tested on: HOP-62 NSCLC
NCI-H460 lung = tested on: NCI-H460 lung
NCI-H522 lung = tested on: NCI-H522 lung
A549/ATCC NSCLC = tested on: A549/ATCC NSCLC
786-0 renal = tested on: 786-0 renal
COLO 205 colon = tested on: COLO 205 colon
DU-145 prostate = tested on: DU-145 prostate
K-562 leukemia = tested on: K-562 leukemia
MALME-3M melanoma = tested on: MALME-3M melanoma
MDA-MB-231 breast = tested on: MDA-MB-231 breast
RXF 393 renal = tested on: RXF 393 renal
SF-268 CNS = tested on: SF-268 CNS
SF-295 CNS = tested on: SF-295 CNS
SF-539 CNS = tested on: SF-539 CNS
UACC-257 melanoma = tested on: UACC-257 melanoma
M14 melanoma = tested on: M14 melanoma
HCT-15 colon = tested on: HCT-15 colon

SMILES: CC(=O)c1nc2ccccc2n1CCn1cc(CC(N)C(=O)O)c2ccccc21 (stereo not given)
- growth (NCI-H23 lung): 90.3%
- growth (NCI-H226 lung): 102%
- growth (NCI-H322M lung): 93.6%
- growth (HOP-62 NSCLC): 97.7%
- growth (NCI-H460 lung): 115%
- growth (NCI-H522 lung): 96.9%
- growth (A549/ATCC NSCLC): 103%
- growth (786-0 renal): 115%
- growth (COLO 205 colon): 103%
- growth (DU-145 prostate): 104%
- growth (K-562 leukemia): 92.5%
- growth (MALME-3M melanoma): 100%
- growth (MDA-MB-231 breast): 77.3%
- growth (RXF 393 renal): 120%
- growth (SF-268 CNS): 110%
- growth (SF-295 CNS): 110%
- growth (SF-539 CNS): 101%
- growth (UACC-257 melanoma): 110%
- growth (M14 melanoma): 103%
- growth (HCT-15 colon): 96.3%

SMILES: COc1ccc(C2CC(c3cccc(Nc4ccnc5cc(Cl)ccc45)c3)=NN2C=O)cc1 (stereo not given)
- growth (NCI-H23 lung): 10.7%
- growth (NCI-H226 lung): 46.3%
- growth (NCI-H322M lung): 62.5%
- growth (HOP-62 NSCLC): 27%
- growth (NCI-H460 lung): 11.2%
- growth (NCI-H522 lung): -35.5% (active)
- growth (A549/ATCC NSCLC): 25.5%
- growth (786-0 renal): 34.7%
- growth (COLO 205 colon): -44.3% (active)
- growth (DU-145 prostate): 2.95% (active)
- growth (K-562 leukemia): 14.4%
- growth (MALME-3M melanoma): 55.8%
- growth (MDA-MB-231 breast): 24.3%
- growth (RXF 393 renal): -5.62% (active)
- growth (SF-268 CNS): 44.5%
- growth (SF-295 CNS): 2.43% (active)
- growth (SF-539 CNS): -1.14% (active)
- growth (UACC-257 melanoma): 63.3%
- growth (M14 melanoma): 25.2%
- growth (HCT-15 colon): 27.8%

SMILES: COc1cc2c(cc1OCCCCCn1c(-c3ccc(OCc4ccccc4)cc3)nc3cc(N4CCOCC4)ccc31)N=C[C@@H]1CCCN1C2=O
- growth (NCI-H23 lung): 15.5%
- growth (NCI-H226 lung): -41.1% (active)
- growth (NCI-H322M lung): 27.8%
- growth (HOP-62 NSCLC): 20%
- growth (NCI-H460 lung): -3.28% (active)
- growth (NCI-H522 lung): -4.59% (active)
- growth (A549/ATCC NSCLC): 6.91% (active)
- growth (786-0 renal): -22.5% (active)
- growth (COLO 205 colon): -14% (active)
- growth (DU-145 prostate): 29.7%
- growth (K-562 leukemia): 36.1%
- growth (MALME-3M melanoma): -29.7% (active)
- growth (MDA-MB-231 breast): 9.63% (active)
- growth (RXF 393 renal): -26.7% (active)
- growth (SF-268 CNS): 14.6%
- growth (SF-295 CNS): 7.34% (active)
- growth (SF-539 CNS): 11%
- growth (M14 melanoma): 9.2% (active)
- growth (HCT-15 colon): -22.7% (active)

SMILES: CCC1=C(c2ccc(OC)cc2)C(C)(C)Oc2c1ccc(O)c2CN1CCCC1
- growth (NCI-H23 lung): 13.1%
- growth (NCI-H226 lung): 29%
- growth (NCI-H322M lung): 47.7%
- growth (HOP-62 NSCLC): 18.7%
- growth (NCI-H460 lung): -38.1% (active)
- growth (NCI-H522 lung): 30.4%
- growth (A549/ATCC NSCLC): 67.1%
- growth (786-0 renal): 34.2%
- growth (COLO 205 colon): 77.1%
- growth (DU-145 prostate): 64.8%
- growth (K-562 leukemia): -24.9% (active)
- growth (MALME-3M melanoma): -9.28% (active)
- growth (MDA-MB-231 breast): 24.2%
- growth (RXF 393 renal): 14.9%
- growth (SF-268 CNS): 54.3%
- growth (SF-295 CNS): -44% (active)
- growth (SF-539 CNS): 69.3%
- growth (UACC-257 melanoma): -16.1% (active)
- growth (M14 melanoma): -75.8% (active)
- growth (HCT-15 colon): 8.13% (active)

SMILES: COC(=O)[C@]12CC[C@@H](C)[C@H](C)[C@@H]1C1=CC[C@@H]3[C@@]4(C)C=C(O)C(=O)[C@@]5(C)COC(=C54)C[C@@]3(C)[C@]1(C)CC2
- growth (NCI-H23 lung): -73.1% (active)
- growth (NCI-H226 lung): -48.9% (active)
- growth (NCI-H322M lung): -25.3% (active)
- growth (HOP-62 NSCLC): -50.8% (active)
- growth (NCI-H460 lung): -66.2% (active)
- growth (NCI-H522 lung): -70.2% (active)
- growth (A549/ATCC NSCLC): -59.5% (active)
- growth (786-0 renal): -89.5% (active)
- growth (COLO 205 colon): -63.9% (active)
- growth (DU-145 prostate): -80.7% (active)
- growth (K-562 leukemia): -97.8% (active)
- growth (MALME-3M melanoma): -59% (active)
- growth (MDA-MB-231 breast): -52.7% (active)
- growth (RXF 393 renal): -82.4% (active)
- growth (SF-268 CNS): -45.3% (active)
- growth (SF-295 CNS): -57.4% (active)
- growth (SF-539 CNS): -91.4% (active)
- growth (M14 melanoma): -63.2% (active)

SMILES: COc1ccc(-c2csc(NC(=O)c3cc(OC)c(OC)c(OC)c3)n2)cc1
- growth (NCI-H23 lung): 114%
- growth (NCI-H226 lung): 94.1%
- growth (NCI-H322M lung): 99.1%
- growth (HOP-62 NSCLC): 91.2%
- growth (NCI-H460 lung): 103%
- growth (NCI-H522 lung): 107%
- growth (A549/ATCC NSCLC): 102%
- growth (786-0 renal): 102%
- growth (COLO 205 colon): 105%
- growth (DU-145 prostate): 112%
- growth (K-562 leukemia): 113%
- growth (MALME-3M melanoma): 96.2%
- growth (MDA-MB-231 breast): 109%
- growth (RXF 393 renal): 87.9%
- growth (SF-268 CNS): 102%
- growth (SF-295 CNS): 91.9%
- growth (SF-539 CNS): 112%
- growth (UACC-257 melanoma): 98.5%
- growth (M14 melanoma): 116%
- growth (HCT-15 colon): 107%

SMILES: ClC1=C(Cl)C(=C2C(Cl)=C(Cl)C(Cl)=C2Cl)C(Cl)=C1Cl
- growth (NCI-H23 lung): 97.9%
- growth (NCI-H226 lung): 101%
- growth (NCI-H322M lung): 97.7%
- growth (HOP-62 NSCLC): 90.1%
- growth (NCI-H460 lung): 103%
- growth (NCI-H522 lung): 79%
- growth (A549/ATCC NSCLC): 90.2%
- growth (786-0 renal): 103%
- growth (COLO 205 colon): 103%
- growth (DU-145 prostate): 106%
- growth (K-562 leukemia): 87.1%
- growth (MALME-3M melanoma): 106%
- growth (MDA-MB-231 breast): 110%
- growth (RXF 393 renal): 106%
- growth (SF-268 CNS): 102%
- growth (SF-295 CNS): 99.2%
- growth (SF-539 CNS): 104%
- growth (UACC-257 melanoma): 92.3%
- growth (M14 melanoma): 102%
- growth (HCT-15 colon): 106%

SMILES: CCOC(=O)C1=NN(c2ccc(Cl)cc2)C2C3N(c4ccc(Cl)cc4)N=C(C(=O)OCC)N3c3ccccc3N12 (stereo not given)
- growth (NCI-H23 lung): 87%
- growth (NCI-H226 lung): 107%
- growth (NCI-H322M lung): 98.5%
- growth (HOP-62 NSCLC): 114%
- growth (NCI-H460 lung): 106%
- growth (NCI-H522 lung): 88.7%
- growth (A549/ATCC NSCLC): 99%
- growth (786-0 renal): 95.6%
- growth (COLO 205 colon): 128%
- growth (DU-145 prostate): 118%
- growth (K-562 leukemia): 70.7%
- growth (MALME-3M melanoma): 132%
- growth (MDA-MB-231 breast): 103%
- growth (RXF 393 renal): 106%
- growth (SF-268 CNS): 102%
- growth (SF-539 CNS): 116%
- growth (UACC-257 melanoma): 119%
- growth (M14 melanoma): 102%
